Reference: publication PMC11006913

Legend:
HOXA7 [1] = biological target: HOXA7 (Homo sapiens, UniProt P31268 116-202); experiment: PBM; 200 nM protein, PBS; conditions: dsDNA, one strand shown
HOXA7 [2] = biological target: HOXA7 (Homo sapiens, UniProt P31268 116-202, W177C); experiment: PBM; 200 nM protein, PBS; conditions: dsDNA, one strand shown
Chain of HOXA7 (Homo sapiens, UniProt P31268 116-202, W177C) (P31268 116-202 W177C): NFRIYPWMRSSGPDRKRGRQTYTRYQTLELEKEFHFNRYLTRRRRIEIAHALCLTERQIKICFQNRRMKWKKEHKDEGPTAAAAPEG

Chain of HOXA7 (Homo sapiens, UniProt P31268 116-202) (P31268 116-202): as the sequence (P31268 116-202 W177C) above, with C62W counted along it

CCATTATA
binding signal (HOXA7 [1]): 11.2 upbm affinity estimate (log intensity, higher = more binding, comparable within an allelic series)
binding signal (HOXA7 [2]): 8.97 upbm affinity estimate (log intensity, higher = more binding, comparable within an allelic series)

CTATTATA
binding signal (HOXA7 [1]): 10.7 upbm affinity estimate (log intensity, higher = more binding, comparable within an allelic series)
binding signal (HOXA7 [2]): 8.92 upbm affinity estimate (log intensity, higher = more binding, comparable within an allelic series)

CACCTACG
binding signal (HOXA7 [1]): 8.56 upbm affinity estimate (log intensity, higher = more binding, comparable within an allelic series)
binding signal (HOXA7 [2]): 8.57 upbm affinity estimate (log intensity, higher = more binding, comparable within an allelic series)

CCTTATAA
binding signal (HOXA7 [1]): 9.62 upbm affinity estimate (log intensity, higher = more binding, comparable within an allelic series)
binding signal (HOXA7 [2]): 8.88 upbm affinity estimate (log intensity, higher = more binding, comparable within an allelic series)

ACAGCGAG
binding signal (HOXA7 [1]): 8.39 upbm affinity estimate (log intensity, higher = more binding, comparable within an allelic series)
binding signal (HOXA7 [2]): 8.41 upbm affinity estimate (log intensity, higher = more binding, comparable within an allelic series)

GCGGCTAC
binding signal (HOXA7 [1]): 8.37 upbm affinity estimate (log intensity, higher = more binding, comparable within an allelic series)
binding signal (HOXA7 [2]): 8.37 upbm affinity estimate (log intensity, higher = more binding, comparable within an allelic series)

AGTAGCCG
binding signal (HOXA7 [1]): 8.51 upbm affinity estimate (log intensity, higher = more binding, comparable within an allelic series)
binding signal (HOXA7 [2]): 8.43 upbm affinity estimate (log intensity, higher = more binding, comparable within an allelic series)

GCAAGCTA
binding signal (HOXA7 [1]): 8.39 upbm affinity estimate (log intensity, higher = more binding, comparable within an allelic series)
binding signal (HOXA7 [2]): 8.42 upbm affinity estimate (log intensity, higher = more binding, comparable within an allelic series)

CAGTAATC
binding signal (HOXA7 [1]): 9.67 upbm affinity estimate (log intensity, higher = more binding, comparable within an allelic series)
binding signal (HOXA7 [2]): 8.66 upbm affinity estimate (log intensity, higher = more binding, comparable within an allelic series)

CAGCGTGG
binding signal (HOXA7 [1]): 8.45 upbm affinity estimate (log intensity, higher = more binding, comparable within an allelic series)
binding signal (HOXA7 [2]): 8.4 upbm affinity estimate (log intensity, higher = more binding, comparable within an allelic series)

ATAAGTAT
binding signal (HOXA7 [1]): 9.57 upbm affinity estimate (log intensity, higher = more binding, comparable within an allelic series)
binding signal (HOXA7 [2]): 8.76 upbm affinity estimate (log intensity, higher = more binding, comparable within an allelic series)

AGGCTCTC
binding signal (HOXA7 [1]): 8.46 upbm affinity estimate (log intensity, higher = more binding, comparable within an allelic series)
binding signal (HOXA7 [2]): 8.32 upbm affinity estimate (log intensity, higher = more binding, comparable within an allelic series)

CCCCCGAC
binding signal (HOXA7 [1]): 8.66 upbm affinity estimate (log intensity, higher = more binding, comparable within an allelic series)
binding signal (HOXA7 [2]): 8.36 upbm affinity estimate (log intensity, higher = more binding, comparable within an allelic series)

AGAGACTG
binding signal (HOXA7 [1]): 8.18 upbm affinity estimate (log intensity, higher = more binding, comparable within an allelic series)
binding signal (HOXA7 [2]): 8.35 upbm affinity estimate (log intensity, higher = more binding, comparable within an allelic series)

AAGACGAG
binding signal (HOXA7 [1]): 8.4 upbm affinity estimate (log intensity, higher = more binding, comparable within an allelic series)
binding signal (HOXA7 [2]): 8.43 upbm affinity estimate (log intensity, higher = more binding, comparable within an allelic series)

AAGGCTAC
binding signal (HOXA7 [1]): 8.53 upbm affinity estimate (log intensity, higher = more binding, comparable within an allelic series)
binding signal (HOXA7 [2]): 8.49 upbm affinity estimate (log intensity, higher = more binding, comparable within an allelic series)

GACAGCGA
binding signal (HOXA7 [1]): 8.31 upbm affinity estimate (log intensity, higher = more binding, comparable within an allelic series)
binding signal (HOXA7 [2]): 8.41 upbm affinity estimate (log intensity, higher = more binding, comparable within an allelic series)

AGAAGAAA
binding signal (HOXA7 [1]): 8.53 upbm affinity estimate (log intensity, higher = more binding, comparable within an allelic series)
binding signal (HOXA7 [2]): 8.55 upbm affinity estimate (log intensity, higher = more binding, comparable within an allelic series)

CGCGTTTC
binding signal (HOXA7 [1]): 8.49 upbm affinity estimate (log intensity, higher = more binding, comparable within an allelic series)
binding signal (HOXA7 [2]): 8.39 upbm affinity estimate (log intensity, higher = more binding, comparable within an allelic series)

CACCGCTA
binding signal (HOXA7 [1]): 8.52 upbm affinity estimate (log intensity, higher = more binding, comparable within an allelic series)
binding signal (HOXA7 [2]): 8.43 upbm affinity estimate (log intensity, higher = more binding, comparable within an allelic series)

CTGAAGGC
binding signal (HOXA7 [1]): 8.34 upbm affinity estimate (log intensity, higher = more binding, comparable within an allelic series)
binding signal (HOXA7 [2]): 8.31 upbm affinity estimate (log intensity, higher = more binding, comparable within an allelic series)

GCAAGCGA
binding signal (HOXA7 [1]): 8.55 upbm affinity estimate (log intensity, higher = more binding, comparable within an allelic series)
binding signal (HOXA7 [2]): 8.45 upbm affinity estimate (log intensity, higher = more binding, comparable within an allelic series)

CCAGAGGA
binding signal (HOXA7 [1]): 8.4 upbm affinity estimate (log intensity, higher = more binding, comparable within an allelic series)
binding signal (HOXA7 [2]): 8.47 upbm affinity estimate (log intensity, higher = more binding, comparable within an allelic series)

AGGCAAGG
binding signal (HOXA7 [1]): 8.35 upbm affinity estimate (log intensity, higher = more binding, comparable within an allelic series)
binding signal (HOXA7 [2]): 8.48 upbm affinity estimate (log intensity, higher = more binding, comparable within an allelic series)

TACGTTAA
binding signal (HOXA7 [1]): 9.58 upbm affinity estimate (log intensity, higher = more binding, comparable within an allelic series)
binding signal (HOXA7 [2]): 8.79 upbm affinity estimate (log intensity, higher = more binding, comparable within an allelic series)

CTCATTTA
binding signal (HOXA7 [1]): 9.93 upbm affinity estimate (log intensity, higher = more binding, comparable within an allelic series)
binding signal (HOXA7 [2]): 8.72 upbm affinity estimate (log intensity, higher = more binding, comparable within an allelic series)

AAAATGAC
binding signal (HOXA7 [1]): 10 upbm affinity estimate (log intensity, higher = more binding, comparable within an allelic series)
binding signal (HOXA7 [2]): 8.89 upbm affinity estimate (log intensity, higher = more binding, comparable within an allelic series)

GATTAAAC
binding signal (HOXA7 [1]): 9.54 upbm affinity estimate (log intensity, higher = more binding, comparable within an allelic series)
binding signal (HOXA7 [2]): 8.63 upbm affinity estimate (log intensity, higher = more binding, comparable within an allelic series)

ACCTGCAC
binding signal (HOXA7 [1]): 8.57 upbm affinity estimate (log intensity, higher = more binding, comparable within an allelic series)
binding signal (HOXA7 [2]): 8.45 upbm affinity estimate (log intensity, higher = more binding, comparable within an allelic series)

ATTGATTG
binding signal (HOXA7 [1]): 10.1 upbm affinity estimate (log intensity, higher = more binding, comparable within an allelic series)
binding signal (HOXA7 [2]): 8.75 upbm affinity estimate (log intensity, higher = more binding, comparable within an allelic series)

CTGGATGC
binding signal (HOXA7 [1]): 8.4 upbm affinity estimate (log intensity, higher = more binding, comparable within an allelic series)
binding signal (HOXA7 [2]): 8.44 upbm affinity estimate (log intensity, higher = more binding, comparable within an allelic series)

GGCCTGAA
binding signal (HOXA7 [1]): 8.61 upbm affinity estimate (log intensity, higher = more binding, comparable within an allelic series)
binding signal (HOXA7 [2]): 8.38 upbm affinity estimate (log intensity, higher = more binding, comparable within an allelic series)

CAAGCACC
binding signal (HOXA7 [1]): 8.65 upbm affinity estimate (log intensity, higher = more binding, comparable within an allelic series)
binding signal (HOXA7 [2]): 8.49 upbm affinity estimate (log intensity, higher = more binding, comparable within an allelic series)

CACGGAAG
binding signal (HOXA7 [1]): 8.42 upbm affinity estimate (log intensity, higher = more binding, comparable within an allelic series)
binding signal (HOXA7 [2]): 8.45 upbm affinity estimate (log intensity, higher = more binding, comparable within an allelic series)

CCGCTTCG
binding signal (HOXA7 [1]): 8.43 upbm affinity estimate (log intensity, higher = more binding, comparable within an allelic series)
binding signal (HOXA7 [2]): 8.41 upbm affinity estimate (log intensity, higher = more binding, comparable within an allelic series)

AGCAGAAG
binding signal (HOXA7 [1]): 8.46 upbm affinity estimate (log intensity, higher = more binding, comparable within an allelic series)
binding signal (HOXA7 [2]): 8.54 upbm affinity estimate (log intensity, higher = more binding, comparable within an allelic series)

CGACTAGC
binding signal (HOXA7 [1]): 8.47 upbm affinity estimate (log intensity, higher = more binding, comparable within an allelic series)
binding signal (HOXA7 [2]): 8.47 upbm affinity estimate (log intensity, higher = more binding, comparable within an allelic series)

ATATTGTA
binding signal (HOXA7 [1]): 9.55 upbm affinity estimate (log intensity, higher = more binding, comparable within an allelic series)
binding signal (HOXA7 [2]): 8.9 upbm affinity estimate (log intensity, higher = more binding, comparable within an allelic series)

AGATAAAC
binding signal (HOXA7 [1]): 9.31 upbm affinity estimate (log intensity, higher = more binding, comparable within an allelic series)
binding signal (HOXA7 [2]): 8.79 upbm affinity estimate (log intensity, higher = more binding, comparable within an allelic series)

CTTCTAGA
binding signal (HOXA7 [1]): 8.36 upbm affinity estimate (log intensity, higher = more binding, comparable within an allelic series)
binding signal (HOXA7 [2]): 8.5 upbm affinity estimate (log intensity, higher = more binding, comparable within an allelic series)

GTCAGGCA
binding signal (HOXA7 [1]): 8.57 upbm affinity estimate (log intensity, higher = more binding, comparable within an allelic series)
binding signal (HOXA7 [2]): 8.43 upbm affinity estimate (log intensity, higher = more binding, comparable within an allelic series)

TAATTCAA
binding signal (HOXA7 [1]): 9.8 upbm affinity estimate (log intensity, higher = more binding, comparable within an allelic series)
binding signal (HOXA7 [2]): 8.74 upbm affinity estimate (log intensity, higher = more binding, comparable within an allelic series)

CATTATGC
binding signal (HOXA7 [1]): 10.3 upbm affinity estimate (log intensity, higher = more binding, comparable within an allelic series)
binding signal (HOXA7 [2]): 8.86 upbm affinity estimate (log intensity, higher = more binding, comparable within an allelic series)

AGACGGGA
binding signal (HOXA7 [1]): 8.62 upbm affinity estimate (log intensity, higher = more binding, comparable within an allelic series)
binding signal (HOXA7 [2]): 8.51 upbm affinity estimate (log intensity, higher = more binding, comparable within an allelic series)

GAAGGGAC
binding signal (HOXA7 [1]): 8.46 upbm affinity estimate (log intensity, higher = more binding, comparable within an allelic series)
binding signal (HOXA7 [2]): 8.39 upbm affinity estimate (log intensity, higher = more binding, comparable within an allelic series)

ACCCCCCT
binding signal (HOXA7 [1]): 8.3 upbm affinity estimate (log intensity, higher = more binding, comparable within an allelic series)
binding signal (HOXA7 [2]): 8.32 upbm affinity estimate (log intensity, higher = more binding, comparable within an allelic series)

CAATTGCG
binding signal (HOXA7 [1]): 9.48 upbm affinity estimate (log intensity, higher = more binding, comparable within an allelic series)
binding signal (HOXA7 [2]): 8.54 upbm affinity estimate (log intensity, higher = more binding, comparable within an allelic series)

AAATTGCC
binding signal (HOXA7 [1]): 10.3 upbm affinity estimate (log intensity, higher = more binding, comparable within an allelic series)
binding signal (HOXA7 [2]): 8.7 upbm affinity estimate (log intensity, higher = more binding, comparable within an allelic series)
